Assay outcomes as filed in PubChem.
A selection: hits, their analogues and other compounds. The true share with any hit is near 8%.
KB-V1 cytotox: kills drug-selected multidrug resistant KB-V1 cells; 400,000 tested, 3.4% active; Potency, µM (series often up to 46.1 µM), most hits filed as cytotoxic; AID 1347076; KB-V1 MDR cells viability, CellTiter-Glo, 72 h; also: % is scaled to controls: 0 for no effect and ±100 for the full control effect; nearly all actives have a fitted effect of over 60% in size
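Compound-treated KB-V1 multidrug-resistant cells, 72 h, 37 degrees C; viability by CellTiter-Glo. Fitted qHTS curves give the values.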
HT1080 IDH1KD tx: toxicity to HT-1080 IDH1 knockdown cells (counter line); AID 686971; 360,000 tested, 2% active; Potency, µM (titrated, usually from 46.1 µM), without a hit: top-dose activity, negative = toxicity, usual class: cytotoxic; HT-1080 IDH1 knockdown viability, ATP luminescence, 48 h;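 also: 0% = DMSO wells and -100% = cell-free medium wells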
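HT-1080-IDH1KD cells (IDH1 knocked down), 750/well in RPMI with 5% FBS, treated with compound 48 h at 37 degrees C. Viability by CellTiter-Glo luminescence, normalised to DMSO and no-cell wells; concentration-response curves classed.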
SW480 rerep: inducers of DNA re-replication in SW480 colon cancer cells. SW480 DNA re-replication, Hoechst DNA content imaging, 48 h. Potency, µM (highest dose often 46.1 µM), for the others: at the highest dose re-replication activation, actives largely listed as activators. 340,000 tested, 1.8% active. AID 624297; also: % of control where 0% means no effect; nearly all actives have a fitted effect of over 55% in size
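First, 250 cells per well were seeded. Next, compound or vehicle (23 nL) was pinned in, plates sat 48 hr at 37 C. Finally Hoechst was added for 40 min before fluorescence scanning.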
HT1080-NT tox: kills 2HG-producing HT-1080-NT fibrosarcoma cells; HT-1080-NT fibrosarcoma viability, CellTiter-Glo ATP luminescence, 48 h; Potency, µM (series often up to 46.1 µM), for the others: at the highest dose activity, negative = less viability, hits mostly cytotoxic; 360,000 tested, 1.6% active; AID 686970;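 also: NT is the 2HG producing partner of a matched IDH1 knockdown line; 0% = DMSO-treated cells and -100% = media-only wells without cells; nearly all actives have a fitted effect of over 55% in size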
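A 48-hour cytotoxicity screen used HT-1080-NT cells plated 2 hours before compound delivery. ATP-based CellTiter-Glo luminescence measured viability, normalized to DMSO and no-cell controls.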
MCF10A rerep: inducers of DNA re-replication in MCF 10A breast cells. MCF 10A DNA re-replication, Hoechst nuclear intensity, 48 h. AID 624296. Potency, µM (titrated, usually from 46.1 µM), inactives show at the top dose activity, positive = re-replication, hits mostly activators. 350,000 tested, 2.9% active; also: % of control where 0% means no effect; nearly all actives have a fitted effect of over 50% in size
KB-3-1 cytotox: KB-3-1 parental cell cytotoxicity; AID 1347075; Potency, µM (doses to about 46.1 µM), actives largely listed as cytotoxic; 400,000 tested, 1.4% active; KB-3-1 viability, CellTiter-Glo ATP luminescence, 72 h; also: % is scaled to controls: 0 for no effect and ±100 for the full control effect; nearly all actives have a fitted effect of over 60% in size
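Parental KB-3-1 viability, qHTS format: 72 h compound exposure, 37 °C; CellTiter-Glo; media-only wells and DMSO plates as controls; concentration-effect fits on corrected data.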
Active calls of the source: *; i = inactive; u = inconclusive; x = not tested or not shown. Calls follow the shape of the dose curve; as a rule, active = well fitted curve in the direction sought with a large enough effect; inconclusive = small, poorly fitted or top-dose-only effect, or another doubt; inactive = no such curve, though single readings can be large; an effect the other way counts as inactive or inconclusive. Potency is read from the fitted curve at half-maximal effect.

SMILES | KB-V1 cytotox | HT1080 IDH1KD tx | SW480 rerep | HT1080-NT tox | MCF10A rerep | KB-3-1 cytotox
COc1ccc(C(=O)N2CCN(c3cccc(Cl)c3)CC2)cc1S(=O)(=O)NC1CC1 | i | u | 24% | u | 23µM* | u
Cc1ccc(NC(=O)CSc2nc(-c3ccc(F)cc3)cc(C(F)(F)F)c2C#N)cc1 | i | x | x | x | x | i
Cc1ccc(C(=O)CSc2nc(-c3ccccc3)ccc2C#N)cc1 | i | 20% | u | 21% | 3.7µM* | i
CCOC(=O)C1(CCOc2ccccc2)CCN(Cc2ccc(O)c(Cl)c2)CC1 | i | -8% | 0% | -12% | -7% | i
COc1cc(NC(=O)c2ccccc2)ccc1NC(=O)c1cc2ccccc2o1 | i | 6% | 6% | -1% | u | i
O=C(NC(=S)N1CCN(c2nc(-c3ccccc3)cs2)CC1)c1cccnc1 | 21µM* | -5% | u | -7% | u | i
O=C(COc1ccccc1Br)NC1CCCC1 | 16µM* | -9% | -205% | -14% | 25% | u
CCC(=O)Nc1cccc(C(=O)/C=C/c2ccc(F)cc2)c1 | i | u | 10µM* | -30% | u | u
Cn1c(=O)cc(OCCCC(=O)N2CCN(c3ccccc3)CC2)c2ccccc21 | u | -19% | -1% | -5% | 9.2µM* | i
Cc1cccc(Cn2c(SCc3ccc(C(=O)NCc4cccs4)cc3)nc3cccnc32)c1 | u | x | x | x | x | i
O=C(CSc1nc2c([nH]c3ccccc32)c(=O)n1-c1ccc(F)cc1)N1CCCCCC1 | i | x | x | x | x | i
Cc1ccc(NC(=O)c2oc3ccc(S(=O)(=O)N4CCCCC4)cc3c2C)c(C)c1 | i | x | x | x | x | i
COc1ccccc1N=C1SC(C(=O)Nc2cccc(Cl)c2Cl)C(N)=C1C(N)=O (centres undefined) | 3.7µM* | u | 23µM* | 15µM* | 12µM* | u
COc1ccccc1CNC(=O)CCCn1c(=O)c2ccccc2n(Cc2ccccc2C#N)c1=O | i | x | x | x | x | i
COc1ccc(OCC(=O)NNC(=O)c2nn(C)c(=O)c3ccccc23)cc1 | i | 1% | -4% | 3% | 12% | i
COC(=O)C1=C[C@@H](C(=O)OC)[C@@H]2C3=C(C(=O)C2(C)C)[C@H](C)n2c(=O)n(-c4ccccc4)c(=O)n2[C@@H]3C1 | i | 4% | 5.2µM* | -1% | u | i
CC(=O)N(c1ccc2ccccc2c1)C1SC(=O)N(c2cccc(C)c2)C1=O (centres undefined) | x | 0% | x | 24% | x | x
Cc1c(C(=O)N/N=C/c2c(O)ccc3ccccc23)nnn1-c1nonc1N | i | 0.58µM* | 0.73µM* | u | -1% | u
c1coc(CNc2nc[n+]3c4c2ncn4CC3)c1 | x | 20% | x | 20% | x | x
O=C(CSc1c2c(nc3cc(Cl)ccc13)CCCC2)NCCN1CCOCC1 | i | 0% | u | -1% | u | i
COc1ccc(S(=O)(=O)Nc2c(F)cccc2F)cc1 | i | -13% | -8% | 0% | -32% | i
Cc1[nH]n(-c2ccccc2)c(=O)c1C(C[N+](=O)[O-])c1ccc(Br)cc1 (centres undefined) | i | -18% | u | -26% | 3.3µM* | i
CSc1ccccc1C(=O)Nc1nc2ccccc2[nH]1 | i | 23% | 1% | 2% | 0% | i
COc1ccccc1NC(=O)Cc1csc(NC(=S)Nc2ccc(C)cc2)n1 | 10µM* | 7.1µM* | 21µM* | 6.3µM* | u | u
Cc1cc2nc(/C=C/c3nc4cc(C)c(C)cc4[nH]3)[nH]c2cc1C | i | -9% | 23µM* | -4% | u | i
SMILES | KB-V1 cytotox | HT1080 IDH1KD tx | SW480 rerep | HT1080-NT tox | MCF10A rerep | KB-3-1 cytotox
CC(C)CN(CCCNC(=O)Cn1ncc2c3ccccc3n(C)c2c1=O)CC(C)C | i | x | x | x | x | i
Cc1cc(C)cc(NC2=NC3(CCCCC3)N=C(N)N2)c1 | i | 4.6µM* | u | u | 21µM* | u
O=C1OCCN1C(=O)[C@H]1[C@H](c2ccc(F)cc2)C(c2ccccc2)=NN1c1ccccc1 | i | -11% | 21µM* | -11% | 5.2µM* | i
COc1ccccc1Nc1nc(NCc2ccco2)c2ccccc2n1 | u | 23µM* | -24% | 21µM* | 23µM* | i
O=C(NC(=S)Nc1ccccc1Cl)C1CC1 | i | -6% | 4% | 14% | 12% | i
CCN1c2ccccc2NC2N=C(OC)C(c3ccccc3)C21 (centres undefined) | u | 8.9µM* | 16µM* | 11µM* | u | i
CCN(CC)c1ccc(/C=N/NC(=O)c2ccccn2)cc1 | u | u | u | -28% | u | u
Cc1ccc2cccc(NC(=O)c3ccc(-c4cccc(Cl)c4Cl)o3)c2n1 | i | x | x | x | x | i
Cc1ccc(N(CC(=O)NCCc2ccccc2C)S(=O)(=O)N(C)C)cc1 | i | x | x | x | x | i
Cc1cccc(-c2nc3c(cnn3-c3ccccc3)c(=O)n2-c2cccc(Cl)c2)c1 | i | x | x | x | x | u
CCOC(=O)c1ccccc1NC(=O)c1sc2ncn(Cc3cccc(F)c3)c(=O)c2c1C | i | x | x | x | x | i
COc1cc(C2=NOC(C(=O)NCc3ccc(F)cc3)C2)cc(OC)c1OC (centres undefined) | 1.5µM* | 0.71µM* | 0.73µM* | 1.1µM* | 3.3µM* | 1.5µM*
CCOC(=O)c1c(NC(=O)CCCOc2ccccc2C)sc2c1CCC(C)C2 (centres undefined) | i | x | x | x | x | i
O=C(NCc1ccccc1Cl)c1ccc(CSCc2ccccc2Cl)o1 | i | x | x | x | x | i
CN1/C(=C/c2cccc[n+]2C)Sc2ccccc21 | i | u | u | u | 9.2µM* | 1.5µM*
CC(C)[C@H](NS(=O)(=O)c1cccc(Cl)c1)C(=O)OCC(=O)N1CCN(c2ccccc2)CC1 | 7.3µM* | 9% | 7% | 15% | 13% | i
COC(=O)c1sc(N2C(=O)c3oc4ccccc4c(=O)c3C2c2cccs2)nc1C (centres undefined) | u | 9% | 4% | 7% | u | 18µM*
CCOc1ccc(NC(=S)Nc2ccc3nsnc3c2)cc1 | i | -1% | 21µM* | -14% | u | i
COc1ccc(-c2ccc(OC)cc2)cc1 | i | 10% | -5% | 6% | 17% | i
